Compound activity as filed in PubChem BioAssay.
Tau fluor cs: counter-screen for tau fibril formation inhibitors. tau K18 P301L Alexa594 fluorescence, heparin fibrillization. Potency, µM (highest dose often 57.7 µM). 0.93% of 280,000 active; further: nearly all actives have a fitted effect of over 55% in size
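Human K18 P301L tau (15 uM unlabeled plus 0.24 uM Alexa 594-labeled, final) in 100 mM sodium acetate pH 7 was mixed with compound and 20 uM heparin and incubated 6 hr at 37 C.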
Tau ThT inhib: blocks human tau fibril formation measured by thioflavin T; P10636; recombinant tau K18 P301L (four-repeat tau fragment), heparin-induced fibrillization, ThT fluorescence; Potency, µM (series often up to 57.4 µM), usual class: inhibitors; 2.1% of 270,000 active; AID 1460; further: nearly all actives have a fitted effect of over 55% in size
Target sequence (P10636 561-689 P618L limits assumed): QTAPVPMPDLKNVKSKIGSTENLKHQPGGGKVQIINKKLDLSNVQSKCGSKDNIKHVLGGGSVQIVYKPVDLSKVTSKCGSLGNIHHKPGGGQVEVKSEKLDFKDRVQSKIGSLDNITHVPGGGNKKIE
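K18 P301L tau (15 uM + 0.24 uM Alexa 594-tagged), heparin 20 uM, NaOAc pH 7, 6 h 37 C; ThT 30 uM, 1 h RT, ex 450/em 510 nm.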
TRb-SRC2 inh: disrupts binding of human TR beta to SRC2 | Potency, µM (doses to about 106 µM), hits mostly inhibitors | TRbeta-SRC2 peptide binding, fluorescence polarization; receptor liganded with 1 µM T3 | AID 1469 | 0.065% of 280,000 active; further: nearly all actives have a fitted effect of over 50% in size
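Polarization signal, normalized between peptide-alone and full complex controls, measured compound effects on T3-liganded human TRb LBD (0.6 uM) binding 20 nM Texas Red SRC2 peptide after 5 hr.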
TR SRC2 fluor cs: alters Texas Red total fluorescence, flagging assay interference | Potency, µM (titrated, usually from 106 µM) | 0.29% of 280,000 active | AID 1479 | TRb/SRC2 Texas Red total fluorescence interference; active means well fitted curve in either direction with a large enough effect; inconclusive means small, poorly fitted or top-dose-only effect
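Flags fluorescent or light-absorbing compounds by total fluorescence, S + 2P, at 555 nm excitation and 632 nm emission. Mixture: 20 nM Texas Red SRC2 peptide, 0.6 uM human TRb LBD, 1 uM T3, 5% DMSO; compound exposure 5 h at ambient temperature.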
Tau FP inhib: inhibitors of human tau fibril formation; K18 P301L tau heparin fibrillization, Alexa594 FP, 6 h; Potency, µM (highest dose often 57.7 µM), most hits filed as inhibitors; 0.39% of 280,000 active; AID 1468; further: nearly all actives have a fitted effect of over 55% in size
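Human tau K18 […] P301L fragment, 15 uM unlabeled plus 0.24 uM Alexa 594-labeled tau (final), with compound and 20 uM heparin in 100 mM sodium acetate pH 7; 6 hr at 37 C, then Alexa 594 FP read.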
Large screens that a line does not name were inactive; [ ] = remark or other dose. Most compounds without a hit are left out; they make up all but 3% or so of the library. Unless noted, the call rests on the fitted dose curve; in most records, active means well fitted curve in the direction sought with a large enough effect; inconclusive means small, poorly fitted or top-dose-only effect, or another doubt; inactive means no such curve, though single readings can be large; an effect the other way counts as inactive or inconclusive.

O=C(O)c1cc(Oc2ccc([N+](=O)[O-])cc2)cc(Oc2ccc([N+](=O)[O-])cc2)c1	none (no result: Tau fluor cs, Tau ThT inhib, Tau FP inhib)
CN1CCN(C2=C(Cl)C(=O)N(Cc3ccccc3)C2=O)CC1	Tau ThT inhib inconclusive
COc1c(Cl)cc(Cl)cc1/C=C(\C#N)c1nc2ccccc2[nH]1	none
CC(=O)N1c2ccccc2CC1C(=O)N1CCN(c2cccc(C)c2C)CC1 (stereo not given)	none
Cc1cccc(OCC(=O)NNc2c3ccccc3nc3ccccc23)c1	Tau fluor cs 14µM[quencher], Tau ThT inhib inconclusive
CCOP(=O)(OCC)C(C)(C)NC(=O)c1cc([N+](=O)[O-])cc([N+](=O)[O-])c1	none
CCCC(=O)N1CCN(c2ccc([N+](=O)[O-])c(NC(C)c3ccccc3)c2)CC1 (stereo not given)	Tau ThT inhib 14µM
CC(=O)c1ccc(NC(=O)COC(=O)c2ccccc2Sc2ccccc2C#N)cc1	none
Cc1ccc(C2C(C#N)=C(N)Oc3c2sc2ccccc32)o1 (stereo not given)	Tau fluor cs inconclusive, Tau ThT inhib 14µM, Tau FP inhib inconclusive
COc1cc2c(cc1OC)-c1cc3ccc4c(c3c[n+]1CC2)OCO4	Tau ThT inhib 15.8µM
CCOc1ccc(-c2[nH]ncc2-c2ccc(OC)c(OC)c2)c(O)c1	none
C=CS(=O)(=O)c1ccc(Oc2ccc(S(=O)(=O)C=C)cc2)cc1	Tau ThT inhib 2µM, Tau FP inhib inconclusive
O=C(Nc1ccc(-c2nc3ccccc3o2)cc1)c1ccc(N2CCOCC2)c([N+](=O)[O-])c1	Tau fluor cs inconclusive, Tau ThT inhib 2.8µM, Tau FP inhib inconclusive
CCOC(=O)c1[nH]c(C)c(C(=O)NCCc2ccccc2)c1C	none
Fc1ccc(-c2cc(-c3ccc(F)cc3)c3c(n2)-c2cc(F)ccc2OC3)cc1	TR SRC2 fluor cs 18µM[quencher]
COc1ccccc1N1CCN(CCn2c(=O)c3c(c4ccccc4n3C)n(C)c2=O)CC1	Tau ThT inhib inconclusive, Tau FP inhib inconclusive
Cc1ccc(S(=O)(=O)c2c(Nc3cc(F)ccc3F)sc(C(=O)c3ccc(F)cc3)c2N)cc1	Tau FP inhib inconclusive
COc1ccc2nc(S(=O)Cc3ncc(C)c(OC)c3C)[nH]c2c1 (stereo not given)	Tau ThT inhib 32µM, Tau FP inhib inconclusive
CCN(CC)S(=O)(=O)c1ccc2c(c1)N(CC(=O)Nc1ccc(OC)cc1)C(=O)CS2	none
Cc1cccc(NC(=O)c2ccc(-n3cccn3)c([N+](=O)[O-])c2)c1	Tau fluor cs inconclusive, Tau ThT inhib 6.3µM
Cc1ccc(C(=O)c2no[n+]([O-])c2C(=O)c2ccc(C)cc2)cc1	Tau ThT inhib 14µM, Tau FP inhib inconclusive
[O-]/C(=C(\C(=S)Nc1cccc2ccccc12)[n+]1cccc(CO)c1)c1ccc(Cl)s1	Tau fluor cs inconclusive, Tau ThT inhib 14µM, Tau FP inhib inconclusive
CN(C)S(=O)(=O)Oc1cccc(C(=O)Nc2ccc(Cl)c(Cl)c2)c1	Tau fluor cs inconclusive, Tau FP inhib 20µM
CN(C)c1ccc(NC(=O)Cn2cc(S(=O)(=O)Cc3cccc(Cl)c3)c3ccccc32)cc1	Tau fluor cs inconclusive, Tau ThT inhib inconclusive
O=c1[nH]c(-[n+]2ccccc2)c(/C=N/NC([S-])=Nc2ccccc2)s1	Tau ThT inhib 28µM, Tau FP inhib inconclusive
Cc1[nH]c2ccccc2c1/C=C/c1nc2ccccc2c(=O)n1CCO	Tau fluor cs 10µM[quencher], Tau ThT inhib inconclusive
COc1ccc2c(c1)-c1nc(NC(=O)c3ccc(Cl)cc3)sc1CC2	none
Cc1c(NC(=O)Nc2ccc(Cl)c(Cl)c2)sc2nc3n(c(=O)c12)CCC(C)CC3 (stereo not given)	Tau fluor cs inconclusive, Tau FP inhib inconclusive
Cn1c(COc2ccc(Br)cc2)nnc1SC1CCc2ccccc2C1=O (stereo not given)	Tau fluor cs inconclusive, Tau ThT inhib 32µM, TR SRC2 fluor cs inconclusive, Tau FP inhib inconclusive
CCOC(=O)OCC1OC(c2ccccc2)C=CC1Oc1ccc2oc(=O)cc(C)c2c1 (stereo not given)	none
Cc1nc(NC(=O)CC(C)C)sc1-c1csc(Nc2ccc(Cl)cc2)n1	Tau fluor cs 11µM[quencher], Tau ThT inhib inconclusive
